NALP3 yeast inh – blocks the NALP3 inflammasome reconstituted in yeast; Yeast reconstituted NLRP3/ASC/caspase-1, beta-gal luminescence, 24 h; inhibition, % at 10 µM; hit rate 0.39% among 330,000; AID 2825;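 active = inhibition of 50% or more; inactive = inhibition below 50%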
NALP1 yeast inh – blocks the NALP1 inflammasome reconstituted in yeast. S. cerevisiae NALP1/ASC/caspase-1 growth, X-gal OD620, 72 h. hit rate 0.61% among 280,000. inhibition, % at 10 µM; in the data active = inhibition mostly above about 24%, no sharp cut-off; inactive = mostly below about 32%
tim10-1 inh – tim10-1 yeast growth inhibition; S. cerevisiae tim10-1 ts strain growth, BacTiter-Glo, 24 h; inhibition, % at 20 µM; hit rate 2.2% among 330,000; AID 463190;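 active = inhibition of at least 40%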;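 also: mutant grown at 25 °C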
TIM10 inh – inhibits growth of TIM10 yeast strain. S. cerevisiae TIM10 strain growth, BacTiter-Glo luminescence, 24 h. inhibition, % at 10 µM. hit rate 1.4% among 330,000;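 active = inhibition of 40% or more at the single tested concentration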;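 also: wild-type TIM10 isogenic control strain grown at permissive 25 °C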
tim23-1 inh – inhibits growth of tim23-1 mutant yeast. S. cerevisiae tim23-1 growth, BacTiter-Glo luminescence, 24 h. inhibition, % at 20 µM. hit rate 1.3% among 330,000. AID 463212;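 active = growth inhibition of the mutant yeast at or above 50%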;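 also: temperature-sensitive mutant grown at 25 °C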
NALP3 yeast conf – NALP3 inhibition confirmation in yeast. shares compounds with NALP3 yeast inh. yeast expressing human NALP3, luminescence. inhibition, % at 10 µM. hit rate 81% among 1,300; in the data active = inhibition above about 48%
Casp1 ASC ctr – counter-screen for NALP3 inhibitors: yeast caspase-1-ASC | shares compounds with NALP3 yeast inh | yeast expressing Caspase-1-ASC, luminescence counter screen | hit rate 66% among 1,000 | inhibition, % at 10 µM | AID 488784
NALP3 yeast rt – retest-confirmed inhibitor of NALP3 in yeast; hit rate 53% among 1,000; shares compounds with NALP3 yeast inh; yeast expressing human NALP3, luminescence read-out; inhibition, % at 10 µM
Hits are given with their value; 0 = inactive; - = no result given. In the library only some 4% were active in any assay of this set; here they are far more common. Rule as the data show it, unless noted: active = inhibition above about 50%; inactive = the rest.

SMILES	NALP3 yeast inh	NALP1 yeast inh	tim10-1 inh	TIM10 inh	tim23-1 inh	NALP3 yeast conf	Casp1 ASC ctr	NALP3 yeast rt
CCn1c(COc2ccccc2Cl)nnc1SCC(=O)Nc1ncccc1C	0	0	0	0	0	-	-	-
Nc1ccccc1SC/C=C/CSc1ccccc1N	52.4	0	0	0	0	57.2	0	0
N#Cc1ccc(C(=O)N(Cc2ccccc2)c2ccccc2)cc1	0	0	0	0	0	-	-	-
CS(=O)(=O)N1CCN(C(=O)NC2CCCCC2)CC1	0	0	0	0	0	-	-	-
CCc1ccccc1NC(=O)CC1SCCNC1=O (centres undefined)	0	0	0	0	0	-	-	-
O=C(COC(=O)Cn1cnc2ccccc21)Nc1ccc2c(c1)C(=O)c1ccccc1C2=O	0	50	0	0	0	-	-	-
Cc1nn(C(=O)c2cc([N+](=O)[O-])ccc2Cl)c(C)c1Br	0	0	0	0	0	-	-	-
CC(NS(=O)(=O)c1cccc(S(=O)(=O)c2ccccc2)c1)C(=O)O (centres undefined)	0	0	0	0	0	-	-	-
CSc1nc2ccc(S(=O)(=O)N3CCCC3)cc2s1	85	0	0	0	0	86	86	80
Cc1cccc(N2CCN(CC(O)COc3ccccc3Cl)CC2)c1 (centres undefined)	50	0	0	0	0	64	0	0
CCc1cc2cc(C)ccc2nc1SCC(=O)NC1CCCC1	54	0	0	0	0	62	0	0
COc1cccc(CSc2nnc(-c3ccc(F)cc3)o2)c1	0	0	0	0	0	-	-	-
CN1CCN(S(=O)(=O)c2ccc3ccccc3c2)CC1	0	0	0	0	0	-	-	-
COc1ccc(C(NC(=O)c2c(F)c(F)c(F)c(F)c2F)c2ccccc2)cc1 (centres undefined)	63	0	0	0	0	0	-	-
COC(=O)c1ccccc1Oc1ccc(NC(=O)c2ccco2)cc1	51.0	0	0	0	0	68.4	0	0
Oc1ccc(Cl)cc1CNc1ccccn1	0	0	0	0	0	-	-	-
COc1ccc(C(=O)NC(=S)N2CCNC(=O)C2)cc1Br	0	0	0	0	0	-	-	-
CC(C)CC(c1nnnn1Cc1cccs1)N1CCN(c2nc3ccccc3s2)CC1 (centres undefined)	0	0	0	0	0	-	-	-
N#Cc1ccc(NC(=O)Nc2ccc(Cl)cc2)cc1	72	71	0	0	0	57	0	60
C[C@H](CCC(=O)O)[C@H]1CC[C@H]2[C@@H]3CC[C@@H]4C[C@H](O)CC[C@]4(C)[C@H]3CC[C@]12C	72	-	0	0	0	78	78	61
Clc1cccc(Nc2ncnc3c2cnn3-c2ccccc2)c1	53	-	0	0	0	61	0	0
CCC1=NN2C(=N)/C(=C\c3cccn3-c3ccc(OC)cc3)C(=O)N=C2S1	0	0	0	0	0	-	-	-
CC(C)CCNC(=O)c1ccc(-c2ccccc2)cc1	52	0	0	0	0	61	0	0
COc1cccc(C(=O)Oc2ccccc2/C=C\C(=O)c2cc3ccccc3o2)c1	-	0	-	-	-	-	-	-
CC1=[N+]([O-])C(C)(C)C(c2ccc(Br)cc2)=[N+]1[O-]	0	0	0	0	0	-	-	-
SMILES	NALP3 yeast inh	NALP1 yeast inh	tim10-1 inh	TIM10 inh	tim23-1 inh	NALP3 yeast conf	Casp1 ASC ctr	NALP3 yeast rt
COc1ccc(-c2ccc(SCC(=O)Nc3nnc(C)s3)nn2)cc1	0	0	0	0	0	-	-	-
Cc1nn(C)c(C(=O)NN)c1Cl	0	0	0	0	0	-	-	-
CC1Cc2nc(SCC(=O)OCc3ccccc3)n(C)c(=O)c2S1 (centres undefined)	58.6	-	0	0	0	69.7	0	0
O=C(NCCC1=CCCCC1)c1ccc([N+](=O)[O-])cc1	58	0	0	0	0	0	-	-
O=C(/C=C/c1cccs1)N1CCc2ccccc21	52	0	0	0	0	0	-	-
Cc1nc(N)sc1-c1csc(Nc2ccccn2)n1	-	0	-	-	-	-	-	-

Bioassay records as filed in PubChem.
